# Inconclusive results are not listed. A call without a number means that no potency is given here. Active and inactive are the calls of the source. Unless noted, calls come from the whole dose curve.
# How the values were obtained:
# [1] = target: Peroxisome proliferator-activated receptor delta (Homo sapiens) (UniProt Q03181); assay: qHTS assay for small molecule agonists of peroxisome proliferator-activated receptor delta signaling (AID 588534)
# Outline: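 Titration series tested in agonist mode on beta-lactamase reporter cells; 18 hrs at 37 C after a 5 hr pre-incubation. Readout: CCF4 fluorescence, 2 hrs RT. Hill equation gives EC50 and maximal response.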
# [2] = Primary qHTS for inhibitors of SARS-S pseudo-typed particle cell entry (AID 1479145); settings: outcome: dose series up to 57.1 µM unless noted; note: nearly all actives have a fitted effect of over 45% in size; note: potency is the fitted concentration of half-maximal effect
# [3] = Primary qHTS for Huh7 cytotoxicity: counterscreen for inhibitors of MERS-S pseudotyped particle cell entry (AID 1479147); settings: outcome: dose series up to 57.1 µM unless noted
# [4] = Primary qHTS for inhibitors of MERS-S pseudo-typed particle cell entry (AID 1479149); settings: outcome: dose series up to 57.1 µM unless noted; note: nearly all actives have a fitted effect of over 60% in size
# [5] = Primary qHTS for Vero E6 cytotoxicity: counterscreen for inhibitors of SARS-S pseudo-typed particle cell entry (AID 1479150); settings: outcome: dose series up to 57.1 µM unless noted
# [6] = Primary qHTS to identify inhibitors of SARS-CoV-2 cell entry (AID 1645846); settings: SARS-CoV-2 pseudovirus cell entry assay, luminescence; activity change, negative = inhibition: at 57.1 µM (top of the series) unless noted; note: nearly all actives have a fitted effect of over 45% in size; note: potency is the fitted concentration of half-maximal effect
# Outline: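 Data are normalized to wells receiving SARS-CoV-2-S pseudoparticles and those given bald particles. Entry signal was luciferase luminescence in stable hACE2 Expi293F cells, 48 hr post-infection, after 1 hr compound pretreatment.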
# [7] = qHTS profiling of the MIPE4 collection as inhibitors of Plasmodium falciparum (3D7) proliferation (AID 743344; call rule not given here); settings: P. falciparum 3D7 in erythrocytes, SYBR Green DNA fluorescence, 72 h; at 28.5 µM (top of the series)
# Outline: (§1)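 Parasite DNA was quantified by SYBR Green I fluorescence (ex 485, em 535 nm) after overnight lysis in saponin/Triton buffer at room temperature. Cultures at 0.3% parasitemia and 2.5% hematocrit were first exposed to compound for 72 h at 37 C; signals were normalised to artemisinin (0.29 uM) and vehicle wells.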
# [8] = qHTS profiling of the MIPE4 collection as inhibitors of Plasmodium falciparum (DD2) proliferation (AID 743345; call rule not given here); settings: P. falciparum Dd2 in erythrocytes, SYBR Green DNA, 72 h; at 28.5 µM (top of the series)
# Outline: as §1
# [9] = qHTS profiling of the MIPE4 collection as inhibitors of Plasmodium falciparum (DD2) proliferation (Rep 2) (AID 743346; call rule not given here); settings: P. falciparum Dd2 in erythrocytes, SYBR Green DNA, 72 h; at 28.5 µM (top of the series)
# Outline: as §1
# [10] = target: Glutathione peroxidase 1 (Homo sapiens) (UniProt P07203); assay: Primary qHTS Assay for Inhibitors of Recombinant Selenoprotein Glutathione Peroxidase 1 (GPX1) (AID 1845191; active = well fitted curve in the direction sought with a large enough effect; an effect the other way counts as inactive or inconclusive; note: nearly all actives have a fitted effect of over 65% in size)
# Sequence of Glutathione peroxidase 1 (Homo sapiens) (P07203 whole entry, looked up): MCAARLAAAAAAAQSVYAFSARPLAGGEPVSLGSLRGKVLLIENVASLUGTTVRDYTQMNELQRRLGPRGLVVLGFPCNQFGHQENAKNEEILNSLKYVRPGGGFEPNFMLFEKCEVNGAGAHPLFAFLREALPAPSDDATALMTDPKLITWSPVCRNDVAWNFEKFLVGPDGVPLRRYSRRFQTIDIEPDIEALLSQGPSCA
# Outline: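 GR-coupled readout: NADPH consumption tracked by fluorescence, ex 340/em 450 nm, at t=0 and after 15 min at RT. Final mix 10 nM GPX1, 1 mM GSH, 0.5 mM CHP, 0.5 mM NADPH, 100 nM GR, 0.01% BSA, following 30 min enzyme–compound preincubation.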
# [11] = qHTS profiling for inhibitors of Plasmodium falciparum (3D7) proliferation (AID 743322; call rule not given here;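 note: infected erythrocytes exposed to compound for 72 h before lysis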); settings: P. falciparum 3D7 proliferation; at 28.7 µM (top of the series)
# Outline: as §1
# [12] = qHTS profiling for inhibitors of Plasmodium falciparum (DD2) proliferation (AID 743323; call rule not given here); settings: lower = more inhibition; at 28.7 µM (top of the series)
# Outline: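 P. falciparum Dd2-infected erythrocytes (0.3% parasitemia, 2.5% hematocrit) exposed 72 h at 37 C, 5% CO2. Lysis with SYBR Green, overnight at room temperature, fluorescence 485/535 nm; normalized to 0.29 uM artemisinin and DMSO.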
# [13] = qHTS profiling for inhibitors of Plasmodium falciparum (HB3) proliferation (AID 743324; active = well fitted curve in the direction sought with a large enough effect; an effect the other way counts as inactive or inconclusive); settings: Plasmodium falciparum HB3 blood-stage proliferation; at 28.7 µM (top of the series)
# Outline: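 SYBR Green fluorescence (485 ex/535 em) of lysed cultures, incubated overnight at room temperature in the dark, quantifies parasite DNA. Infected erythrocytes at 0.3% parasitemia and 2.5% hematocrit were exposed 72 h; values normalized to DMSO and 0.29 uM artemisinin controls.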
# [14] = Cytotoxicity counterscreen for inhibitors of SARS-CoV-2 cell entry (AID 1645845); settings: outcome: dose series up to 57.1 µM unless noted; note: nearly all actives have a fitted effect of over 50% in size
# Outline: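 Counterscreen run in the same HEK293-ACE2 line as the pseudotyped-particle entry assay, without particles. Viability after 48 h at 37 C was read as ATP luminescence, scaled between cell-containing and cell-free wells.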
# [15] = target: Cytochrome P450 2D6 (Homo sapiens) (UniProt P10635); assay: Cytochrome P450 family 2 subfamily D member 6 (CYP2D6) small molecule antagonists: luciferase biochemical (cell-free) qHTS assay (AID 1645840; active = well fitted curve in the direction sought with a large enough effect in the repeat runs; an effect the other way counts as inactive or inconclusive; note: potency is the fitted concentration of half-maximal effect; nearly all actives have a fitted effect of over 55% in size)
# Sequence of Cytochrome P450 2D6 (Homo sapiens) (P10635 whole entry, looked up): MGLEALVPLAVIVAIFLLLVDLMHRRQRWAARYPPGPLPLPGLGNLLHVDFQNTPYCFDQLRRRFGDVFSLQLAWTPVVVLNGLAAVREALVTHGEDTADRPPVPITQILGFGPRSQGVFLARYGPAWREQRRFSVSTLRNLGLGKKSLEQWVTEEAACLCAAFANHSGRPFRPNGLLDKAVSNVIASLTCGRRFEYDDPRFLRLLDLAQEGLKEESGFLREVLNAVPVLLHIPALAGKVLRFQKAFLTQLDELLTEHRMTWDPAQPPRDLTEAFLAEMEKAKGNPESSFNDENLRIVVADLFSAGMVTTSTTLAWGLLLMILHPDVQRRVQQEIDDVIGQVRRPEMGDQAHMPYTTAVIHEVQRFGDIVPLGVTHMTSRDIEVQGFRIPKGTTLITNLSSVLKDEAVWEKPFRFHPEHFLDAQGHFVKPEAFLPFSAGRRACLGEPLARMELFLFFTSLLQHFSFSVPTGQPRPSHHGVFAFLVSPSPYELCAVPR
# Outline: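 P450-Glo CYP2D6 system: proluciferin substrate converted by enzyme to luciferin, read by luminescence proportional to activity. Enzyme-substrate mix with compound 10 min at room temperature, then NADPH regeneration 1 h before detection reagent.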
# [16] = target: Cytochrome P450 3A4 (Homo sapiens) (UniProt P08684); assay: qHTS Assay for Inhibitors and Substrates of Cytochrome P450 3A4 (AID 884; active = well fitted curve in the direction sought with a large enough effect; an effect the other way counts as inactive or inconclusive; note: potency is the fitted concentration of half-maximal effect; nearly all actives have a fitted effect of over 50% in size)
# Sequence of Cytochrome P450 3A4 (Homo sapiens) (P08684 whole entry, looked up): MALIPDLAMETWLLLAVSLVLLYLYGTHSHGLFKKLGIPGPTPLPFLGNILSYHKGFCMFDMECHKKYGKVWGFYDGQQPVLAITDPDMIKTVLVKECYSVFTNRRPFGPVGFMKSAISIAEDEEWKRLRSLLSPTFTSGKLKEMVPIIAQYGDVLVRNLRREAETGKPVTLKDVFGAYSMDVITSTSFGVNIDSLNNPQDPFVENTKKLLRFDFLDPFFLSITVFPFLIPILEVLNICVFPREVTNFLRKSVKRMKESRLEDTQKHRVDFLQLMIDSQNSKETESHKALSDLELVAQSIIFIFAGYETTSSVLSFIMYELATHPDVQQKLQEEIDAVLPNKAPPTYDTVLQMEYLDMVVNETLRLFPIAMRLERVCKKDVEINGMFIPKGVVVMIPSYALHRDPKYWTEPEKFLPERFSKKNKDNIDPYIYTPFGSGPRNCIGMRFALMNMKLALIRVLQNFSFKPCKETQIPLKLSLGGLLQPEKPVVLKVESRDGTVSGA
# Outline: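 Luminescent readout of luciferin produced by CYP3A4 (20 nM) dealkylation of Luciferin-PPXE, 25 uM (its KM). NADPH-driven reaction ran 60 min at RT after 10 min compound preincubation; data scaled to 57 uM ketoconazole as 100% inhibition.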
# [17] = target: Cytochrome P450 3A4 (Homo sapiens) (UniProt P08684); assay: qHTS Assay for Activators of Cytochrome P450 3A4 (AID 885; active = well fitted curve in the direction sought with a large enough effect; an effect the other way counts as inactive or inconclusive; note: nearly all actives have a fitted effect of over 65% in size)
# Outline: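 Human CYP3A4 dealkylates Luciferin-PPXE to luciferin, which luciferase detection converts to light. Substrate was at its KM (25uM), buffer 200mM KPO4, reaction 60 min at RT.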
# [18] = target: Cytochrome P450 2D6 (Homo sapiens) (UniProt P10635); assay: qHTS Assay for Inhibitors and Substrates of Cytochrome P450 2D6 (AID 891; active = well fitted curve in the direction sought with a large enough effect; an effect the other way counts as inactive or inconclusive; note: potency is the fitted concentration of half-maximal effect; nearly all actives have a fitted effect of over 60% in size)
# Outline: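 Luminescent read-out of luciferin formed by 5 nM human CYP2D6 demethylating 30 uM Luciferin-ME EGE (Km level) over 60 min at room temperature after NADPH regeneration addition. Data normalized to full inhibition by 1.43 uM quinidine.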
# [19] = Confirmatory qHTS to identify inhibitors of SARS-CoV-2 cell entry (AID 1645844); note: potency is the fitted concentration of half-maximal effect; nearly all actives have a fitted effect of over 45% in size
# Outline: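 HEK293-ACE2, overnight seeding; cpd 1 h, 37C/5% CO2; + SARS-CoV-2-S MLV PP (Wuhan-Hu-1, ΔC19); 48 h; Bright-Glo luminescence. Data normalised to S PP and bald PP wells.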
# [20] = VSVG counterscreen qHTS to identify inhibitors of SARS-CoV-2 cell entry (AID 1645847); note: potency is the fitted concentration of half-maximal effect; nearly all actives have a fitted effect of over 65% in size
# Outline: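 Counterscreen using VSV-G (not spike) pseudotyped MLV particles on ACE2-expressing Expi293F cells after 1 h compound preincubation; infection ran 48 h at 37 °C. Data normalized to VSV-G PP and bald-PP wells.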
# [21] = Confirmatory qHTS for VERO E6 Cytotoxicity Assay: Counterscreen for SARS-CoV-2 CPE Assay (AID 1508605); note: nearly all actives have a fitted effect of over 60% in size
# Sequence of Peroxisome proliferator-activated receptor delta (Homo sapiens) (Q03181 whole entry, looked up): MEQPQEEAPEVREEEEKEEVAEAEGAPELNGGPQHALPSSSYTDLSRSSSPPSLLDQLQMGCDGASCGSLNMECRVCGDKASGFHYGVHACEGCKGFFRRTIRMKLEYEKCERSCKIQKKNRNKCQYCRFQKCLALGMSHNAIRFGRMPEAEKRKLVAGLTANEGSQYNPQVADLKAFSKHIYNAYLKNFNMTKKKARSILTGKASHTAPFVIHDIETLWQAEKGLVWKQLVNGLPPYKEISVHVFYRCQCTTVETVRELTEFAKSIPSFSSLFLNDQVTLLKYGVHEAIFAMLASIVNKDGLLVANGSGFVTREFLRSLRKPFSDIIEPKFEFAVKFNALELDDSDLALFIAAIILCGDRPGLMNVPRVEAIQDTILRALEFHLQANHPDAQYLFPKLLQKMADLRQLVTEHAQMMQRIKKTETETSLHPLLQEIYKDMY
smiles,measurement,setting,value
O=C(O)c1ccccc1C(c1ccc(O)cc1)c1ccc(O)cc1,outcome,[1],inactive
same,Potency,[2],inactive
same,Potency,[3],inactive
same,Potency,[4],inactive
same,Potency,[5],inactive
same,"activity change, negative = inhibition",[6],-24.4%
CN[C@@H]1[C@H](O)[C@H](O[C@@H]2[C@H](O)[C@@H](O[C@H]3O[C@H]([C@@H](C)NC)CC[C@H]3N)[C@@H](N)C[C@H]2N)OC[C@]1(C)O,"parasite growth, % of DMSO control",[7],81.2%
same,"parasite growth remaining, % of DMSO control (lower = more inhibition)",[8],98.7%
same,"parasite growth, % of control (lower = inhibition)",[9],196%
same,outcome,[2],inactive [at 11.4 µM]
same,"activity change, negative = cytotoxicity",[3],-2.83% [at 11.4 µM] (inactive)
same,outcome,[4],inactive [at 11.4 µM]
same,"activity change, negative = cytotoxicity",[5],-14.2% [at 11.4 µM] (inactive)
same,"activity change, negative = inhibition",[6],-8.26% [at 11.3 µM]
Cc1cc(N2CCN([C@@H]3CN[C@H](C(=O)N4CCSC4)C3)CC2)n(-c2ccccc2)n1,Potency,[2],inactive
same,Potency,[3],inactive
same,Potency,[4],inactive
same,Potency,[5],inactive
same,"activity change, negative = inhibition",[6],-20%
NC[C@@H]1CC[C@@H](N)[C@@H](O[C@H]2[C@H](O)[C@@H](O[C@H]3O[C@H](CO)[C@@H](O)[C@H](N)[C@H]3O)[C@H](N)C[C@@H]2N)O1,Potency,[2],inactive
same,Potency,[3],inactive
same,Potency,[4],inactive
same,Potency,[5],inactive
same,"activity change, negative = inhibition",[6],-17.7% [at 27.1 µM]
CCCCCCCCCCCC(=O)OCN1C(=O)CCc2ccc(OCCCCN3CCN(c4cccc(Cl)c4Cl)CC3)cc21,Potency,[2],inactive
same,Potency,[3],inactive
same,Potency,[4],inactive
same,Potency,[5],inactive
same,"activity change, negative = inhibition",[6],-17.3% [at 19 µM]
C=C/C=C/CC1=C(C)[C@H](OC(=O)[C@H]2[C@H](/C=C(\C)C(=O)OC)C2(C)C)CC1=O,Potency,[2],inactive
same,Potency,[3],inactive
same,Potency,[4],inactive
same,Potency,[5],inactive
same,Potency,[10],inactive
OB1OCc2cc(F)ccc21,remaining parasite growth % (stronger effect = lower value),[11],85.7%
same,"activity, percent of control",[12],91.5%
same,"remaining proliferation (% of control), lower = more inhibition",[13],40.3%
same,Potency,[2],inactive
same,Potency,[3],inactive
same,Potency,[4],inactive
same,Potency,[5],inactive
same,"activity change, negative = inhibition",[6],-25.6%
C[C@H]1[C@H](O)[C@@H](C)/C=C/C=C/CC/C=C/C=C/C=C/C=C/C(OC2O[C@H](C)[C@@H](O)[C@H](N)[C@@H]2O)CC2O[C@](O)(CC(O)C(O)CCC(O)CC(O)CC(O)CC(=O)O[C@H]1C)CC(O)C2C(=O)O (stereo partly drawn),Potency,[2],inactive
same,Potency,[3],inactive
same,Potency,[4],inactive
same,Potency,[5],inactive
same,"activity change, negative = inhibition",[6],-22.7%
same,Potency,[10],inactive
O=C(NNCS(=O)(=O)O)c1ccncc1,Potency,[2],inactive
same,Potency,[3],inactive
same,Potency,[4],inactive
same,Potency,[14],inactive
same,"activity change, negative = inhibition",[6],-23.7%
CN[C@H]1C[C@@H](N)[C@H](O)[C@@H](O[C@@H]2O[C@H](CO)[C@H](O)[C@@H]3OC4(O[C@H]23)O[C@H]([C@@H](N)CO)[C@H](O)[C@H](O)[C@H]4O)[C@@H]1O (stereo partly drawn),Potency,[2],inactive
same,Potency,[3],inactive
same,Potency,[4],inactive
same,Potency,[5],inactive
same,Potency,[6],17.8 µM (active)
COc1ccc(C(=O)Nc2ccccc2CCC2CCCCN2C)cc1 (stereo not drawn),Potency,[2],inactive
same,Potency,[3],inactive
same,Potency,[4],inactive
same,Potency,[5],inactive
same,"activity change, negative = inhibition",[6],-20%
CNC[C@@H]1CC[C@@H](N)[C@@H](O[C@H]2[C@H](O)[C@@H](O[C@H]3OC[C@](C)(O)[C@H](NC)[C@H]3O)[C@H](N)C[C@@H]2N)O1,Potency,[2],inactive
same,Potency,[3],inactive
same,Potency,[4],inactive
same,Potency,[5],inactive
same,"activity change, negative = inhibition",[6],-15.6%
CC=CC1C(C(=O)OCc2c(F)c(F)c(COC)c(F)c2F)C1(C)C (stereo not drawn),Potency,[2],inactive
same,Potency,[3],inactive
same,Potency,[4],inactive
same,Potency,[15],6.74 µM (active)
same,Potency,[14],inactive
same,"activity change, negative = inhibition",[6],-7.64%
CCOc1ccc2c(c1)C(C)=CC(C)(C)N2,Potency,[16],15.8 µM (active)
same,Potency,[17],inactive
same,Potency,[18],2.51 µM (active)
same,outcome,[1],inactive
same,Potency,[2],inactive
same,Potency,[3],inactive
same,Potency,[5],inactive
same,Potency,[19],31.2 µM (active)
same,Potency,[14],inactive
same,Potency,[20],55.5 µM (active)
CN(C)CC/C=C1\c2ccccc2CSc2ccccc21,Potency,[2],20 µM (active)
same,Potency,[3],inactive
same,Potency,[5],inactive
same,Potency,[21],inactive
same,Potency,[14],inactive
same,Potency,[6],20 µM (active)
Nc1nc(Cl)nc2c1ncn2C1CC(O)C(CO)O1 (stereo not drawn),Potency,[2],11.2 µM (active)
same,Potency,[3],inactive
same,Potency,[5],inactive
same,Potency,[19],19.2 µM (active)
same,Potency,[20],19.2 µM (active)
CN(C(=O)/C=C/c1ccoc1)[C@@H]1CC[C@@]2(O)[C@H]3Cc4ccc(O)c5c4[C@@]2(CCN3CC2CC2)[C@H]1O5,Potency,[2],inactive
same,Potency,[4],inactive
same,Potency,[5],inactive
same,Potency,[14],inactive
same,Potency,[6],inactive
same,Potency,[10],inactive
Cc1c(OCC(F)(F)F)ccnc1C[S@@](=O)c1nc2ccccc2[nH]1,Potency,[2],inactive
same,Potency,[3],inactive
same,Potency,[5],inactive
C=C1C/C(=C\C=C2/CCC[C@]3(C)[C@@H]([C@H](C)/C=C/C(C)C(C)C)CC[C@@H]23)[C@@H](O)C[C@@H]1O (stereo partly drawn),Potency,[2],inactive
same,Potency,[3],inactive
same,Potency,[5],inactive
same,Potency,[20],0.429 µM (active)
